Data published in PubChem BioAssay (NCATS).
Inconclusive results are not listed. Calls of active or inactive are those of the source. The call rests on the fitted dose curve; in most records, active means well fitted curve in the direction sought with a large enough effect; inconclusive means small, poorly fitted or top-dose-only effect, or another doubt; inactive means no such curve, though single readings can be large; an effect the other way counts as inactive or inconclusive.

Key:
[1] = qHTS of pediatric cancer cell lines to identify multiple opportunities for drug repurposing: Primary screen for BT-37 cells (AID 1347094);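 further: series mostly up to about 57 µM; plate controls were DMSO for no effect and bortezomib for full effect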
How it was run: (§1)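 Cells seeded at 500-1,000 cells/well in growth media, rested 5 hours at 37 degrees C, 5% CO2, then dosed; MIPE compounds at 11-point (from 0.78 nM) and NPC at 8-point (from 0.59 nM) final concentrations. Viability by CellTiter-Glo luminescence after 48 hours.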

[2] = qHTS of pediatric cancer cell lines to identify multiple opportunities for drug repurposing: Primary screen for NB-EBc1 cells (AID 1347095);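 further: plate controls were DMSO neutral control for no effect and bortezomib for full effect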
How it was run: as §1

[3] = qHTS of pediatric cancer cell lines to identify multiple opportunities for drug repurposing: Primary screen for U-2 OS cells (AID 1347096);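 further: plate controls were DMSO wells for no effect and bortezomib positive control wells for full effect; nearly all actives have a fitted effect of over 50% in size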
How it was run: (§2)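 Cells (500-1,000/well) rested 5 h, then received compounds for 48 h; metabolically active cells were measured by CellTiter-Glo luminescence. Final concentrations spanned up to 46 µM (MIPE, 11-point) or 0.59 nM-46 µM (NPC, 8-point) in primary screens, 11-point in follow-ups.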

[4] = qHTS of pediatric cancer cell lines to identify multiple opportunities for drug repurposing: Primary screen for Saos-2 cells (AID 1347097); further: on the % scale 0 is the no-effect control and ±100 the full control effect; nearly all actives have a fitted effect of over 40% in size
How it was run: as §1

[5] = qHTS of pediatric cancer cell lines to identify multiple opportunities for drug repurposing: Primary screen for SK-N-SH cells (AID 1347098);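 further: DMSO served as neutral control and bortezomib at 2.3 µM as positive control; on the % scale 0 is the no-effect control and ±100 the full control effect; nearly all actives have a fitted effect of over 65% in size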
How it was run: as §2

[6] = qHTS of pediatric cancer cell lines to identify multiple opportunities for drug repurposing: Primary screen for NB1643 cells (AID 1347099);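 further: plate controls were DMSO neutral control for no effect and bortezomib positive control for full effect; nearly all actives have a fitted effect of over 50% in size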
How it was run: as §1

[7] = qHTS of pediatric cancer cell lines to identify multiple opportunities for drug repurposing: Primary screen for LAN-5 cells (AID 1347100);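 further: plate controls were DMSO neutral control for no effect and bortezomib positive control for full effect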
How it was run: as §2

[8] = qHTS of pediatric cancer cell lines to identify multiple opportunities for drug repurposing: Primary screen for BT-12 cells (AID 1347101);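 further: plate controls were DMSO for no effect and bortezomib positive control for full effect; nearly all actives have a fitted effect of over 25% in size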
How it was run: as §2

[9] = qHTS of pediatric cancer cell lines to identify multiple opportunities for drug repurposing: Primary screen for RD cells (AID 1347104);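 further: plate controls were DMSO for no effect and bortezomib for full effect; nearly all actives have a fitted effect of over 55% in size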
How it was run: as §1

[10] = qHTS of pediatric cancer cell lines to identify multiple opportunities for drug repurposing: Primary screen for MG 63 (6-TG R) cells (AID 1347105); further: on the % scale 0 is the no-effect control and ±100 the full control effect; nearly all actives have a fitted effect of over 50% in size
How it was run: as §1

[11] = qHTS of pediatric cancer cell lines to identify multiple opportunities for drug repurposing: Primary screen for control Hh wild type fibroblast cells (AID 1347106);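 further: series mostly up to about 46 µM; on the % scale 0 is the no-effect control and ±100 the full control effect; a drop in luminescence marks cytotoxicity and a rise apparent proliferation; nearly all actives have a fitted effect of over 55% in size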
How it was run: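 Viability after 48 h compound treatment at 37C, 500-1,000 cells/well, read as ATP luminescence with CellTiter-Glo. Primary screens used 11-point (MIPE, 0.78 nM-46 µM) or 8-point (NPC, 0.59 nM-46 µM) final concentrations; follow-up screens used 11-point dilutions.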

[12] = qHTS of pediatric cancer cell lines to identify multiple opportunities for drug repurposing: Primary screen for Rh30 cells (AID 1347107); further: series mostly up to about 46 µM; on the % scale 0 is the no-effect control and ±100 the full control effect; nearly all actives have a fitted effect of over 75% in size
How it was run: as §2

[13] = qHTS of pediatric cancer cell lines to identify multiple opportunities for drug repurposing: Primary screen for Rh41 cells (AID 1347108);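 further: series mostly up to about 46 µM; luminescence drop marks cytotoxic hits; nearly all actives have a fitted effect of over 70% in size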
How it was run: as §1

[14] = qHTS of pediatric cancer cell lines to identify multiple opportunities for drug repurposing: Primary screen for Rh18 cells (AID 1347102); further: on the % scale 0 is the no-effect control and ±100 the full control effect; nearly all actives have a fitted effect of over 65% in size
How it was run: as §2

[15] = qHTS of pediatric cancer cell lines to identify multiple opportunities for drug repurposing: Primary screen for OHS-50 cells (AID 1347103);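 further: plate controls were DMSO neutral control for no effect and bortezomib positive control for full effect; nearly all actives have a fitted effect of over 40% in size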
How it was run: as §2

C[C@@H]1CC[C@@]2(OC1)O[C@H]1C[C@H]3[C@@H]4CC[C@H]5C[C@@H](O)CC[C@]5(C)[C@H]4CC(=O)[C@]3(C)[C@H]1[C@@H]2C
inactive: activity change, negative = cytotoxic [1] 3.33% [at 6.03 µM] | activity change, negative = cytotoxic [2] 21.8% [at 4.84 µM] | activity change, negative = cytotoxic [3] 8.89% [at 4.84 µM] | activity change, negative = cytotoxic [4] -14.3% [at 4.84 µM] | activity change, negative = cytotoxic [5] -10.6% [at 6 µM] | activity change, negative = cytotoxic [6] 31.5% [at 4.84 µM] | activity change, negative = cytotoxic [7] -6.9% [at 4.84 µM] | activity change, negative = cytotoxic [8] 6.34% [at 6.03 µM] | activity change, negative = cytotoxic [9] 12.6% [at 4.84 µM] | activity change, negative = cytotoxic [10] -5.19% [at 4.84 µM] | activity change, negative = cytotoxic [11] 6.44% [at 4.84 µM] | activity change, negative = cytotoxic [12] 18.9% [at 4.84 µM] | activity change, negative = cytotoxic [13] 21.2% [at 4.84 µM]

CCCCN(CCCC)CCCOC(=O)c1ccc(N)cc1
inactive: Potency [1] | Potency [2] | Potency [3] | Potency [4] | Potency [5] | Potency [6] | Potency [8] | Potency [14] | Potency [15] | Potency [9] | Potency [10] | outcome [11] | outcome [12] | Potency [13]

Cc1ncc(COP(=O)(O)O)c(C=O)c1O
inactive: Potency [1] | Potency [2] | Potency [3] | Potency [4] | Potency [5] | Potency [6] | Potency [8] | Potency [14] | Potency [15] | Potency [9] | Potency [10] | outcome [11] | outcome [12] | Potency [13]

CCCCC(CC)COC(=O)c1ccccc1O (centres undefined)
inactive: Potency [1] | Potency [2] | Potency [3] | Potency [4] | Potency [5] | Potency [6] | Potency [7] | Potency [8] | Potency [15] | Potency [9] | Potency [10] | outcome [11] | outcome [12] | Potency [13]

O=C(O)Cc1sc(-c2ccccc2)nc1-c1ccc(Cl)cc1
inactive: Potency [1] | Potency [2] | Potency [3] | Potency [4] | Potency [5] | Potency [6] | Potency [8] | Potency [14] | Potency [15] | Potency [9] | Potency [10] | outcome [11] | outcome [12] | Potency [13]

CN(N=O)C(=O)N[C@@H]1[C@@H](O)[C@H](O)[C@@H](CO)O[C@@H]1O
inactive: Potency [1] | Potency [2] | Potency [3] | Potency [4] | Potency [5] | Potency [6] | Potency [7] | Potency [8] | Potency [15] | Potency [9] | Potency [10] | outcome [11] | outcome [12] | Potency [13]

CCOC(CN1CCN(CC(C)C(=O)c2ccccc2)CC1)c1ccccc1 (centres undefined)
inactive: Potency [1] | Potency [2] | Potency [3] | Potency [4] | Potency [5] | Potency [6] | Potency [7] | Potency [8] | Potency [15] | Potency [9] | Potency [10] | outcome [11] | outcome [12] | Potency [13]

C/C(=C(\CCOP(=O)(O)O)SC(=O)c1ccccc1)N(C=O)Cc1cnc(C)nc1N
inactive: activity change, negative = cytotoxic [1] 17.3% [at 6.03 µM] | activity change, negative = cytotoxic [2] 16.5% [at 4.84 µM] | activity change, negative = cytotoxic [3] 14.8% [at 4.84 µM] | activity change, negative = cytotoxic [4] -7.29% [at 4.84 µM] | activity change, negative = cytotoxic [5] -2.92% [at 6 µM] | activity change, negative = cytotoxic [6] 16.8% [at 4.84 µM] | activity change, negative = cytotoxic [7] 5.99% [at 4.84 µM] | activity change, negative = cytotoxic [8] 9.87% [at 6.03 µM] | activity change, negative = cytotoxic [9] 3.8% [at 4.84 µM] | activity change, negative = cytotoxic [10] -1.82% [at 4.84 µM] | activity change, negative = cytotoxic [11] 4.64% [at 4.84 µM] | activity change, negative = cytotoxic [12] 26.4% [at 4.84 µM] | activity change, negative = cytotoxic [13] 27.9% [at 4.84 µM]

C[C@@H](O)[C@H](N)C(=O)O
inactive: Potency [1] | Potency [2] | Potency [3] | Potency [4] | Potency [5] | Potency [6] | Potency [8] | Potency [14] | Potency [15] | Potency [9] | Potency [10] | outcome [11] | outcome [12] | Potency [13]
